# In PubChem BioAssay:
# Assays:
# [1] = test system: Human papillomavirus type 1a protein E7 (residues 44-93); assay: HPV1a E7 fragment binders on microarrays, primary screen, biochemical, small-molecule microarray, residues 44-93, 635 nm fluorescence (AID 1108); details: small-molecule microarray binding, fluorescence 635 nm; higher = more signal;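 note: E7 fragment applied at 1 µg/mL in TBST for 1 h at 4 C; score combines spot fluorescence with its signal to noise ratio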
# [2] = modulators of HCV replicon luciferase signal, primary screen, HCV replication inhibitor project, Huh7 cells, luciferase reporter (AID 1109); details: 48 h, higher = more signal;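 note: huh7 hepatoma cells harbouring a luciferase neomycin HCV replicon reporter; luciferase luminescence as measure of HCV replicon replication; test concentration not given here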
# [3] = biological target: Left-right determination factor 2 (Homo sapiens) (UniProt O00292); assay: LEFTY2 binders on small-molecule microarrays, primary screen, biochemical, small-molecule microarray, 635 nm fluorescence scan (AID 1110); details: LEFTY2 binding, higher = more signal
# Sequence of Left-right determination factor 2 (Homo sapiens) (O00292 whole entry, looked up): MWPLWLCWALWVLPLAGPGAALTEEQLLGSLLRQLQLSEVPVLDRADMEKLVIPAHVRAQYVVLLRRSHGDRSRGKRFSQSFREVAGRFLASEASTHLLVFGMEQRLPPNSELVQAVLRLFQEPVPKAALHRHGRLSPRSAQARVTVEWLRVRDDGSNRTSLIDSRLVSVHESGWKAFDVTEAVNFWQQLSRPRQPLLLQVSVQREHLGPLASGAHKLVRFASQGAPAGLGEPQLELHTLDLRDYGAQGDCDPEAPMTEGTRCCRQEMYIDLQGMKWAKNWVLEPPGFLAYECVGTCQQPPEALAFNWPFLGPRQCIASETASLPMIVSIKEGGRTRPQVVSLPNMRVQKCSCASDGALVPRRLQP
# [4] = biological target: Calmodulin-1 (Homo sapiens) (UniProt P0DP23); assay: CALM1 binders on microarrays, EGTA buffer, profiling panel, biochemical, small-molecule microarray, Cy5-labelled CALM1 (AID 1111); details: Cy5-CALM1 binding fluorescence, higher = more signal;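 note: labelled calmodulin applied in Tris saline Tween buffer holding calcium plus EGTA and DTT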
# [5] = biological target: Calmodulin-1 (Homo sapiens) (UniProt P0DP23); assay: calcium-bound CALM1 binders on microarrays, profiling panel, artefact control for SMM control-protein annotation, biochemical, small-molecule microarray, Cy5-labelled CALM1, plus calcium (AID 1112); details: Cy5-CALM1 binding fluorescence, higher = more signal;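 note: score merges spot fluorescence with signal to noise from triplicate slides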
# [6] = small-molecule microarray binders of probe aWnt5a, primary screen, biochemical, biotinylated probe, 635/667 nm fluorescence (AID 1113); details: higher = more signal;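 note: score merges 667 nm fluorescence intensity with signal-to-noise per printed feature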
# [7] = small-molecule microarray binders of probe aShh, primary screen, biochemical, biotinylated probe, 635/667 nm fluorescence (AID 1114); details: higher = more signal;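 note: probe is biotin-labelled aShh protein from a stem cell growth factor screen; measures binding of labelled protein to compounds printed on the slide; score merges feature fluorescence at 667 nm with signal-to-noise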
# [8] = small-molecule microarray binders of probe aNog, primary screen, biochemical, biotinylated probe, 635/667 nm fluorescence (AID 1115); details: higher = more signal;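 note: probe is biotinylated aNog protein used at 0.15 µg/mL for 1 h at 4 C; z-score combines 667 nm fluorescence of each spot with its signal to noise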
# [9] = biological target: Torsin-1A-interacting protein 1 (Homo sapiens) (UniProt Q5JTV8); assay: LAP1 binders from COS7 cell lysate, primary screen, small-molecule microarray, 635/667 nm fluorescence (AID 1116); details: COS7-hLAP1 lysate binding, 635 nm fluorescence, higher = more signal
# Sequence of Torsin-1A-interacting protein 1 (Homo sapiens) (Q5JTV8 whole entry, looked up): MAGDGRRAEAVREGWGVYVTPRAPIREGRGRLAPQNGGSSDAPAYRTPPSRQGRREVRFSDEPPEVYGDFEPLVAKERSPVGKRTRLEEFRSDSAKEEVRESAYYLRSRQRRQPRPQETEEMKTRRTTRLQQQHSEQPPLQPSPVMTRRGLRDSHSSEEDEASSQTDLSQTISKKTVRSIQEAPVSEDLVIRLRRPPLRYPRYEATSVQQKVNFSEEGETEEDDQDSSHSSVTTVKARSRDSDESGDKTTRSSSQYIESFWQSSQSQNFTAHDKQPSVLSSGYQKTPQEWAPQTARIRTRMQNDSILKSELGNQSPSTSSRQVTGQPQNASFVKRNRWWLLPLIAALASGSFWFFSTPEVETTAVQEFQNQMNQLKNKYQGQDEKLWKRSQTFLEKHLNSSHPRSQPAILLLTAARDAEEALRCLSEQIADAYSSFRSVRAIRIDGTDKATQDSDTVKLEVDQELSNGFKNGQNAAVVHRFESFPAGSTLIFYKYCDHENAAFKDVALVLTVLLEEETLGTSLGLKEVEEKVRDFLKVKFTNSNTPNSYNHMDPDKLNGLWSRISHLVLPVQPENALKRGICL
# [10] = biological target: Alpha-bungarotoxin (Bungarus multicinctus) (UniProt P60615); assay: alpha-bungarotoxin binders on microarray, profiling panel, artefact control for SMM control protein annotation, biochemical, small-molecule microarray, Alexa647 label, 635/667 nm fluorescence (AID 1117); details: alpha-BTX-A647 binding fluorescence, higher = more signal
# Sequence of Alpha-bungarotoxin (Bungarus multicinctus) (P60615 whole entry, looked up): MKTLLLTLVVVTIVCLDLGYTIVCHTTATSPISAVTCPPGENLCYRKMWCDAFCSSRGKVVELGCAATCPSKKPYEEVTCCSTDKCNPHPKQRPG
Structure (SMILES),composite z-score [1],z-score [2],composite z-score [3],composite z-score [4],composite z-score [5],composite z-score [6],composite z-score [7],composite z-score [8],composite z-score [9],composite z-score [10]
Cc1ccc(S[C@]2(C(=O)NC3CC3)CC(=O)N(C3Cc4ccccc4C3)[C@@H]2c2ccc(CO)cc2I)cc1,0.451,-2.14,-1.05,2.09,-0.628,-0.0758,-0.375,0.144,-0.623,-0.0871
CO[C@H]1O[C@H](CO)[C@@H](OC(=O)Nc2cccc(F)c2)[C@H](OC(=O)c2cc3ccccc3[nH]2)[C@H]1OC(=O)c1cc2ccccc2[nH]1,0.177,-2.25,0.0416,0.681,0.0008,-0.232,-0.138,-0.158,-0.009,0.698
CC(C)C[C@@H]1NC(=O)[C@H]2C[C@@H](C(=O)O)[C@@H](c3cccc(OCCO)c3)N2C1=O,-0.239,2.62,0.779,-0.418,-0.2,-0.0704,-0.0289,-0.0503,0.884,0.209
[N-]=[N+]=NCc1ccccc1[C@H]1OC(c2ccc(OCCCO)cc2)=N[C@@]1(Cc1ccccc1N=[N+]=[N-])C(=O)N1CCOCC1,1.39,-2.2,-0.267,1.86,0.642,0.0115,0.539,1.44,0.506,1.4
COC(=O)C(CC#Cc1ccc2c(c1)[C@]1(C(=O)N2)[C@H](C(=O)N2CCN(c3ncccn3)CC2)[C@H]2C(=O)O[C@H](c3ccccc3)[C@H](c3ccccc3)N2[C@@H]1c1ccc(O)cc1)C(=O)OC,0.335,-1.66,0.813,2.18,1.36,0.436,0.87,1.16,2.45,2.29
CC(C)[Si]1(C(C)C)OCc2cc(-c3ccc(-c4ccc(Cl)c(Cl)c4)o3)nc(-c3ccc(Oc4ccccc4)cc3)c21,-1.76,-0.105,-1.44,-0.168,0.698,-0.265,-0.243,-0.132,-1.22,-1.55
COC(=O)[C@@]1(Cc2ccc(F)cc2)[C@H]2c3cc(C(=O)N4CCCC4)n(Cc4ccc(OC(F)(F)F)cc4)c3C[C@H]2CN1C(=O)c1ccccc1,0.118,0.234,-0.763,0.028,0.336,0.164,0.265,1.17,0.383,-0.272
COCCCNC(=O)[C@@]1(Cc2ccccc2I)c2ccccc2C(=O)N(Cc2ccccc2C(F)(F)F)[C@H]1c1ccc(CO)cc1,1.1,-0.594,-2.26,-0.285,-0.664,-0.136,-0.0848,0.2,-0.0065,-0.458
C=CCNC(=O)[C@H]1[C@@H]2C(=O)O[C@@H](c3ccccc3)[C@@H](c3ccccc3)N2[C@@H](c2ccc(OCCO)cc2)[C@]12C(=O)N(C(=O)OCCOC)c1ccc(C#CCNC(N)=O)cc12,1.06,-0.197,0.716,1.17,0.152,0.291,0.194,0.49,1.33,2.1
[N-]=[N+]=NCc1ccccc1C[C@@]1(C(N)=O)N=C(c2ccc(OCCCO)cc2)O[C@@H]1c1ccccc1N=[N+]=[N-],1.05,-0.489,-0.654,1.09,0.237,0.0088,0.199,-0.561,1.71,0.775
[N-]=[N+]=Nc1ccccc1C[C@]1(C(N)=O)COC(c2ccc(OCCCO)cc2)=N1,0.66,-1.17,-0.899,0.707,0.694,-0.0462,0.486,0.381,1.02,-0.364
CC(C)(C)OC(=O)CC[C@]1(C(=O)N2CCOCC2)COC(c2ccc(OCCCO)cc2)=N1,1.3,0.266,-0.325,0.922,1.03,-0.124,0.184,-0.283,1.13,-0.31
CC1CC/C=C\[C@H]2OC34C=CCN(CCN5CCOCC5)C(=O)[C@H]3N(C(CO)C(C)C)C(=O)[C@@H]4C2C(=O)O1 (stereo not given in full),0.0179,-0.278,-0.0839,-0.388,-1.05,-0.105,0.0469,-0.126,-0.46,-0.157
COc1ccc(CCNC(=O)[C@@]2(C)c3ccccc3C(=O)N(Cc3ccc(OC(F)(F)F)cc3)[C@H]2c2ccc(CO)cc2)cc1,1.06,-1.84,0.243,-0.717,-0.944,0.0148,0.0181,-0.737,0.986,1.04
COCCCNC(=O)[C@@]1(CCC(=O)OC(C)(C)C)N=C(c2ccc(OCCCO)cc2)O[C@H]1c1ccccc1,1.37,-0.618,-0.926,1.1,0.783,-0.0566,0.123,1.83,1.49,1.32
C[C@]1(C(=O)NCC(F)(F)F)c2ccccc2C(=O)N(Cc2cc(C(F)(F)F)cc(C(F)(F)F)c2)[C@H]1c1ccc(CO)cc1,0.454,-0.1,-0.544,-0.136,0.331,-0.0346,-0.0146,0.231,0.173,0.342
COC(=O)C(CC#Cc1ccc2c(c1)[C@]1(C(=O)N2)[C@H](C(=O)N2CCCCCCC2)[C@H]2C(=O)O[C@H](c3ccccc3)[C@H](c3ccccc3)N2[C@@H]1c1ccc(OCCO)cc1)C(=O)OC,1.55,-1.57,1.76,3.07,1.68,1.63,3.53,3.7,6.05,4.36
